MsrA inh – bovine MsrA inhibition. purified bovine MsrA, absorbance read-out. inhibition, % at 15.5 µM. actives 0.75% (n = 360,000). AID 651718;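 further: 0% = vehicle wells with enzyme and 100% = reference inhibitor wells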
rCAG RNA binder – r(CAG) repeat RNA binding; actives 1.3% (n = 370,000); TO-PRO-1 dye displacement fluorescence; inhibition, % at 3 µM;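 active means inhibition above the plate cutoff, the mean of all test compounds on that plate plus 3 SD, cut at about 35% in these data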;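 further: 0% = DMSO alone and 100% = 100 µM mitoxantrone as full dye displacement; higher means more dye released from RNA so lower well fluorescence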
bovine MsrA act – bovine methionine sulfoxide reductase A activation. activation, % at 10.6 µM. purified bovine MsrA, absorbance read-out. AID 602163. actives 0.3% (n = 360,000); in the data active means activation above about 7.5%;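 further: 0% = vehicle and 100% = reference activator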
PG9 Ab binder – PG9 antibody binding by small molecule; TR-FRET gp120-PG9 antibody binding; inhibition, % at 6.7 µM; actives 0.43% (n = 360,000); in the data active means inhibition above about 8.5%
sPLA2-III inh – Blocks human group III sPLA2 activity; AID 743126; Q9NZ20; QFRET BODIPY PC-A2 liposome hydrolysis, fluorescence; inhibition, % at 12.2 µM; actives 0.56% (n = 370,000);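 active means inhibition above mean plus 3 SD of compounds lying within the high and low control bounds, cut at about 19% in these data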;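 further: 0% = median of test compound wells and 100% = no enzyme DMSO wells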
Target sequence (Q9NZ20 whole entry, looked up): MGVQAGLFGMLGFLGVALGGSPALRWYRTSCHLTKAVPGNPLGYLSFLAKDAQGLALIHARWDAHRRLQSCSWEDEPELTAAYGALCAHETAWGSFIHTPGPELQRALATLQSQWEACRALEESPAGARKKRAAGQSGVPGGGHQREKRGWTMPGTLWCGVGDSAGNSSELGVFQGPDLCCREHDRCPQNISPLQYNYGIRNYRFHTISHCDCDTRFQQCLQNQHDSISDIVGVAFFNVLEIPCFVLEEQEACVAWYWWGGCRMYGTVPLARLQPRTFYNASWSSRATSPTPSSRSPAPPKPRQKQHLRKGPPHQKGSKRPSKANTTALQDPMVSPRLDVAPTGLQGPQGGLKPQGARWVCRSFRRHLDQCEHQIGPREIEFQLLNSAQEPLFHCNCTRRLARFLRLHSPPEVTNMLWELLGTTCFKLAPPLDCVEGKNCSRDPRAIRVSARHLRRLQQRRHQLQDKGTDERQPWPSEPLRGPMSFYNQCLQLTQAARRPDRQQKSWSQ
MsrA conf – bovine MsrA inhibition, confirmed. inhibition, % at 15.5 µM. actives 41% (n = 2,300). shares compounds with MsrA inh. purified bovine MsrA, absorbance read-out;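 further: coupled to thioredoxin reductase with NADPH and selenocystamine and DMSO as substrate; 0% = vehicle only and 100% = full effect of reference inhibitor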
An asterisk follows results filed as active. Compounds with a hit are over-represented: about 3.2% of the library has one in this group of screens. Unless noted, no stated cut-off is given here; in the data, active means inhibition above about 4.5%; inactive means the rest.

What do the screens show for `CC(C)n1c(O)c(C=NCc2cccnc2)c(=O)[nH]c1=S`?
MsrA inh: 4.9*; rCAG RNA binder: -3; bovine MsrA act: -5; PG9 Ab binder: -3; sPLA2-III inh: 5; MsrA conf: 5.2*

How did C=CCn1c(O)c(/C=N/N2CCCCC2c2cccnc2)c(=O)[nH]c1=S (centres undefined) do in these assays?
MsrA inh: 5.8*; rCAG RNA binder: 3; bovine MsrA act: -5; PG9 Ab binder: 1; sPLA2-III inh: 2; MsrA conf: 4

What do the screens show for `CN(C)c1ccc(C(=O)c2ccc(N(C)C)cc2)cc1`?
MsrA inh: 5.0*; rCAG RNA binder: 2; bovine MsrA act: -8; PG9 Ab binder: -3; sPLA2-III inh: 5; MsrA conf: 4

How did CCCC(=O)NC1=C(N2CC2)C(=O)C(NC(=O)CCC)=C(N2CC2)C1=O do in these assays?
MsrA inh: 4.7*; rCAG RNA binder: 2; bovine MsrA act: -2; PG9 Ab binder: -21; sPLA2-III inh: 6; MsrA conf: 1

How did C[C@H]1C(=O)O[C@@H]2CCN3CC=C(COC(=O)[C@](C)(O)[C@]1(C)O)[C@H]23 do in these assays?
MsrA inh: 0; rCAG RNA binder: 3; bovine MsrA act: -1; PG9 Ab binder: -1; sPLA2-III inh: -1

How did CN(C)c1ccc(/C=C2\C(=O)NC(=O)N(Cc3ccc(F)cc3)C2=O)cc1 do in these assays?
MsrA inh: 4.9*; rCAG RNA binder: 11; bovine MsrA act: -3; PG9 Ab binder: 0; sPLA2-III inh: 10; MsrA conf: 4.6*

What do the screens show for `Cn1c(O)c(C=Nc2ccc(Cl)cc2)c(=O)n(C)c1=O`?
MsrA inh: 2; rCAG RNA binder: -3; bovine MsrA act: -2; PG9 Ab binder: 0; sPLA2-III inh: -3

What do the screens show for `CCC(C)N1C(=O)/C(=C\c2ccc(N3CCCCCC3)cc2)C(=O)NC1=S` (centres undefined)?
MsrA inh: 2; rCAG RNA binder: 10; bovine MsrA act: -10; PG9 Ab binder: 1; sPLA2-III inh: -6

Results for COc1cc(N2CCOCC2)ccc1/C=C1\C(=O)NC(=O)N(Cc2cccs2)C1=O ?
MsrA inh: 6.4*; rCAG RNA binder: 8; bovine MsrA act: -4; PG9 Ab binder: 0; sPLA2-III inh: -4; MsrA conf: 3

Results for O=C(N/N=C/c1c(O)n(-c2ccccc2)c(=S)[nH]c1=O)c1ccccc1 ?
MsrA inh: 1; rCAG RNA binder: 6; bovine MsrA act: 3; PG9 Ab binder: -2; sPLA2-III inh: -5

Results for O=C1CCCN1C(=O)c1cncc(Br)c1 ?
MsrA inh: 0; rCAG RNA binder: -1; bovine MsrA act: 0; PG9 Ab binder: 0; sPLA2-III inh: 0

How did COc1ccccc1Sc1ccccc1CC(C)N (centres undefined) do in these assays?
MsrA inh: 0; rCAG RNA binder: 7; bovine MsrA act: -1; PG9 Ab binder: 0; sPLA2-III inh: 9

What do the screens show for `N#CCCn1cc(C(=O)Nc2ccccc2Cl)c(-c2ccc(F)cc2)n1`?
MsrA inh: -1; rCAG RNA binder: -2; bovine MsrA act: -5; PG9 Ab binder: -1; sPLA2-III inh: -6

How did Cn1c(O)c(C=Nc2ccccc2)c(=O)n(C)c1=O do in these assays?
MsrA inh: 5.1*; rCAG RNA binder: 3; bovine MsrA act: -6; PG9 Ab binder: -2; sPLA2-III inh: 2; MsrA conf: 4.8*

Results for COC(=O)[C@@H]1N=C(c2ccc(OC)cc2)O[C@]12C(=O)N(Cc1ccccc1)c1ccccc12 ?
MsrA inh: -1; rCAG RNA binder: 5; bovine MsrA act: 1; PG9 Ab binder: -1; sPLA2-III inh: 0

What do the screens show for `Cc1cccc(C#N)c1`?
MsrA inh: 0; rCAG RNA binder: 2; bovine MsrA act: -5; PG9 Ab binder: -2; sPLA2-III inh: -5

Results for CC(=O)c1ccc2c(c1)C1C(Cl)C(Sc3ccccc3[N+](=O)[O-])CC1C(c1ccccc1[N+](=O)[O-])N2 (centres undefined) ?
MsrA inh: 5.5*; rCAG RNA binder: 23; bovine MsrA act: -3; PG9 Ab binder: 1; sPLA2-III inh: -12; MsrA conf: 2

How did COc1cc2c(cc1O)CC1c3c(cc(O)c(OC)c3-2)CCN1C (centres undefined) do in these assays?
MsrA inh: 9.7*; rCAG RNA binder: 8; bovine MsrA act: -1; PG9 Ab binder: 0; sPLA2-III inh: -8; MsrA conf: 9.5*
